Assay outcomes as filed in PubChem BioAssay.
An excerpt weighted towards active compounds, which were near 19% of everything screened.
DT40 TDP1 CPT: growth inhibition of DT40 Tdp1-/-;hTDP1 cells with camptothecin (screen for TDP1 inhibitors). Potency, µM (doses to about 46.2 µM), for the others: top-dose activity change, negative = growth inhibition, usual class: inhibitors. 420,000 tested, 12% active. chicken DT40 Tdp1-/-;hTDP1 cells + 20 nM CPT, ATP luminescence, 48 h. AID 686979; further: potency means the concentration at half of the fitted maximal effect; nearly all actives have a fitted effect of over 55% in size
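Chicken DT40 Tdp1-/- cells stably complemented with human TDP1 were seeded at 400 cells/well in medium containing 20 nM camptothecin, exposed to pin-transferred compounds, and grown at 37 °C for at least 48 hr. Viability was read as ATP luminescence.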
IL-1B inflam inh: inhibitors of inflammasome signaling (IL-1 beta secretion). activity change, % at 57.5 µM. 360,000 tested, 4.7% active. AID 743279. THP-1 LPS/ATP IL-1B secretion, AlphaLISA, 16 h; stronger effect = lower value; in the data active means activity change below about -50%; inconclusive means mostly about -30% to -49%
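Secreted IL-1B measured by AlphaLISA bead assay after 16 h compound exposure of THP-1 cells; compounds (final up to 57.5 uM) added 1 h before LPS (250 ng/mL) and ATP (1.25 mM) stimulation; lower signal means less secretion.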
TDP1 cell noCPT: qHTS for Inhibitors of human tyrosyl-DNA phosphodiesterase 1 (TDP1): qHTS in cells in absence of CPT | 420,000 tested, 15% active | Potency, µM (titrated, usually from 46.2 µM), for inactives: at the top dose activity change, negative = growth inhibition, most hits filed as inhibitors | DT40 Tdp1-/- hTDP1 cells, no CPT, ATP luminescence, 48 h; further: potency means the concentration at half of the fitted maximal effect; nearly all actives have a fitted effect of over 55% in size
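Stably hTDP1-transfected Tdp1-null chicken DT40 cells were treated with library compounds minus camptothecin and grown for at least 48 hr at 37 °C, after which cellular ATP was quantified by luminescence.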
HT1080-NT tox: kills 2HG-producing HT-1080-NT fibrosarcoma cells. Potency, µM (titrated, usually from 46.1 µM), inactives show at the top dose activity, negative = less viability, usual class: cytotoxic. HT-1080-NT fibrosarcoma viability, CellTiter-Glo ATP luminescence, 48 h. 360,000 tested, 1.6% active;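 further: NT is the 2HG producing partner of a matched IDH1 knockdown line; potency means the concentration at half of the fitted maximal effect; 0% = DMSO-treated cells and -100% = media-only wells without cells; nearly all actives have a fitted effect of over 55% in size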
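Toxicity toward the 2HG-producing NT line was scored as %Activity, normalised to DMSO and no-cell wells, from CellTiter-Glo luminescence after 48 hours' treatment.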
HT1080 IDH1KD tx: kills HT-1080 cells with IDH1 knockdown. 360,000 tested, 2% active. AID 686971. Potency, µM (titrated, usually from 46.1 µM), for inactives: top-dose activity, negative = toxicity, most hits filed as cytotoxic. HT-1080 IDH1 knockdown viability, ATP luminescence, 48 h;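 further: potency means the concentration at half of the fitted maximal effect; 0% = DMSO wells and -100% = cell-free medium wells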
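% activity derives from luminescence (CellTiter-Glo), normalised to DMSO and no-cell wells. HT-1080-IDH1KD cells, 750/well, had 48 h compound exposure at 37 °C.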
Active calls of the source: *. Unless noted, the call rests on the fitted dose curve; in most records, active means well fitted curve in the direction sought with a large enough effect; inconclusive means small, poorly fitted or top-dose-only effect, or another doubt; inactive means no such curve, though single readings can be large; an effect the other way counts as inactive or inconclusive. Unless noted, on the % scale 0 is the no-effect control and ±100 the full control effect.

`NC(=O)c1oc2ccc(Cl)cc2c1NC(=O)CN1CCOCC1` gave DT40 TDP1 CPT -28.0%, IL-1B inflam inh -7.8, TDP1 cell noCPT -44.4%, HT1080-NT tox 3.6% and HT1080 IDH1KD tx 1.2%.
For COc1ccc(NC(=O)CSc2nc(-c3cc(OC)c(OC)c(OC)c3)[nH]c2-c2ccc(F)cc2)cc1 the results were DT40 TDP1 CPT inconclusive and TDP1 cell noCPT 23.1µM*.
For O=C(OCc1ccccc1)c1cc(S(=O)(=O)N2CCCCC2)ccc1N1CCOCC1 the results were DT40 TDP1 CPT inconclusive, IL-1B inflam inh -6.8, TDP1 cell noCPT inconclusive, HT1080-NT tox 1.3% and HT1080 IDH1KD tx -9.7%.
`O=C1C=C(Nc2ccccc2)C(=O)c2ccccc21` gave DT40 TDP1 CPT 13µM*, IL-1B inflam inh -0.3, TDP1 cell noCPT inconclusive, HT1080-NT tox 14.6µM* and HT1080 IDH1KD tx inconclusive.
O=[N+]([O-])c1cccc(C2Nc3cccc4cccc(c34)N2)c1 was read as DT40 TDP1 CPT inconclusive, IL-1B inflam inh -8.0, TDP1 cell noCPT 20.6µM*, HT1080-NT tox 5.2% and HT1080 IDH1KD tx 4.0%.
CCOc1ccc(N(CC)S(=O)(=O)N2CCCC(C(=O)Nc3cc(Cl)ccc3OC)C2)cc1 (stereo unspecified) was read as DT40 TDP1 CPT inconclusive and TDP1 cell noCPT 18.4µM*.
Cc1ccc2nc(-c3ccccc3)cc(C(=O)N(C)CC(=O)Nc3ccccc3Br)c2c1 was read as DT40 TDP1 CPT inconclusive, IL-1B inflam inh inconclusive, TDP1 cell noCPT 25.9µM*, HT1080-NT tox inconclusive and HT1080 IDH1KD tx inconclusive.
For Cc1cc(C(=O)OCC(=O)NC2CCS(=O)(=O)C2)c2ccccc2n1 (stereo unspecified) the results were DT40 TDP1 CPT 0.8%, IL-1B inflam inh 5.9, TDP1 cell noCPT -9.0%, HT1080-NT tox 13.5% and HT1080 IDH1KD tx 9.9%.
COc1ccc(Cl)cc1-c1cc(C(=O)NCc2ccco2)[nH]n1 was read as DT40 TDP1 CPT inconclusive, IL-1B inflam inh -18.0, TDP1 cell noCPT inconclusive, HT1080-NT tox -17.2% and HT1080 IDH1KD tx -24.8%.
CCC(=O)Nc1ccc(Cl)c(NC(=O)c2c(OC)cccc2OC)c1 was read as DT40 TDP1 CPT -3.2%, IL-1B inflam inh 36.7, TDP1 cell noCPT -2.4%, HT1080-NT tox 12.2% and HT1080 IDH1KD tx 6.7%.
`COc1ccc(-c2coc3c(C(=O)NC4CCCCC4)cccc23)c(C)c1` gave DT40 TDP1 CPT inconclusive, IL-1B inflam inh -26.6, TDP1 cell noCPT inconclusive, HT1080-NT tox inconclusive and HT1080 IDH1KD tx inconclusive.
For Cc1cccc(CNC(=O)Cn2nc(C)n3c(cc4cc(F)ccc43)c2=O)c1 the results were DT40 TDP1 CPT -5.0% and TDP1 cell noCPT -3.0%.
`Cc1ccc(Nc2nc(N)c([N+](=O)[O-])c(NCc3ccco3)n2)cc1` gave DT40 TDP1 CPT inconclusive, IL-1B inflam inh -6.2, TDP1 cell noCPT inconclusive, HT1080-NT tox -29.0% and HT1080 IDH1KD tx inconclusive.
Screening COc1cccc(CNCc2ccc(OC)cc2OC)c1 returned DT40 TDP1 CPT inconclusive, IL-1B inflam inh -56.5*, TDP1 cell noCPT inconclusive, HT1080-NT tox 2.4% and HT1080 IDH1KD tx -3.6%.
`CCOc1ccc(/C=C/C(=O)Nc2sc3c(c2C(=O)OC)C(C(=O)OC)CC3)cc1` (stereo unspecified) gave DT40 TDP1 CPT 9.2µM* and TDP1 cell noCPT 9.2µM*.
CC1C/C(=N\NC(=S)NC(C)C)CC(C)(C)C1 (stereo unspecified) was read as DT40 TDP1 CPT 10.3µM*, IL-1B inflam inh 58.9, TDP1 cell noCPT 18.4µM*, HT1080-NT tox 16.0% and HT1080 IDH1KD tx 8.0%.
COCCOc1ccc(C(F)(F)F)cc1NC(=O)COC(=O)c1cc([N+](=O)[O-])ccc1N1CCOCC1 was read as DT40 TDP1 CPT 14.6µM*, IL-1B inflam inh -15.6, TDP1 cell noCPT 23.1µM*, HT1080-NT tox -4.3% and HT1080 IDH1KD tx 0.8%.
